Assay results published in PubChem BioAssay AID720648 (The Scripps Research Institute Molecular Screening Center, 2013).
Among all 370,000 compounds or so, about 3,100 (0.84%) were called active. The sample as a whole holds a higher share of actives than the screen did. A number with no mark means an inactive call.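 How the source made its calls: active means inhibition above the mean of compounds lying between control limits plus 3 SD, set per campaign (cut at about 8.5% in these data); inactive means the rest.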

These compounds were tested against Disintegrin and metalloproteinase domain-containing protein 17 (Homo sapiens) (UniProt P78536) (assay: ADAM17 inhibitors, primary screen, biochemical, QFRET (AID 720648;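 further: 0% = DMSO-only wells as the low control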)). Details: recombinant ADAM17, EDANS/DABCYL FRET peptide cleavage; at 6.95 µM; hits give high values.
Sequence of Disintegrin and metalloproteinase domain-containing protein 17 (Homo sapiens) (P78536 215-824 limits assumed): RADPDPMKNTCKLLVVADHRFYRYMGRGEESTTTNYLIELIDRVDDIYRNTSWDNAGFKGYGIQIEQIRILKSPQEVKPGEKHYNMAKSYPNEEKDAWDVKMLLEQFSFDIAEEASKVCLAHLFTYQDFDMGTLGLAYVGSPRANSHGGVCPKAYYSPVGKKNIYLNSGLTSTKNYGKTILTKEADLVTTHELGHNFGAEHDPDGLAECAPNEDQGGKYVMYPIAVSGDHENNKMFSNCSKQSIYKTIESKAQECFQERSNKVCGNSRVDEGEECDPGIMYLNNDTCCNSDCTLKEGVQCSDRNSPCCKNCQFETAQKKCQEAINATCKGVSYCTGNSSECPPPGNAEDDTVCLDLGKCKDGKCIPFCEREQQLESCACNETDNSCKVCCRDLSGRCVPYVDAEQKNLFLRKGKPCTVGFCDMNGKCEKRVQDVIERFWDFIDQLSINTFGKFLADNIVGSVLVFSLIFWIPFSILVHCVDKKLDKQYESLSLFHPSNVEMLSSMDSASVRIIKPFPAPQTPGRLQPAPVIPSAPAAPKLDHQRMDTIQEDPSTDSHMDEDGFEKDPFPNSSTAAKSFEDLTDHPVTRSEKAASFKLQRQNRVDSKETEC
Compound COc1ccc(C2CC=C(C(=O)O)C(c3ccccc3F)N2S(=O)(=O)c2ccc(C)cc2)cc1OC (stereo not drawn) has an inhibition of -3.14%.
In the case of Cc1ccc(S(=O)(=O)N(C)CC(=O)NCCc2c[nH]c3ccccc23)cc1, the inhibition is reported as 0.52%.
With Cc1ccc(NC(=S)NNC(=O)CSc2nnc(SCc3ccccc3Cl)s2)cc1 the inhibition was 9.53% (active).
CC1C(=O)N(Cc2cn(Cc3ccco3)nn2)CCS(=O)(=O)N1Cc1ccc(-c2cccc(CO)c2)cc1 (stereo not drawn) was tested, and the inhibition was 0.84%.
In the case of Cc1c[nH]c2cccc(-c3ccc(Cl)cc3)c12, the inhibition is reported as -9.67%.
CN1[C@H](Cc2ccccc2)COc2cccc(N3CCSCC3)c2S1(=O)=O showed an inhibition of -1.43%.
COc1ccc(C2(c3ccc(OC)cc3)NC(=O)N(CC(=O)Nc3cc(C)on3)C2=O)cc1 was tested, and the inhibition was 2.54%.
In the case of CCOC(=O)c1cccc(NC(=O)CN(C)S(=O)(=O)c2ccc(-c3cocn3)s2)c1, the inhibition is reported as 9.31% (active).
O=C(CSc1nc2c(c(=O)[nH]1)CCCC2)N1CCCCC1 showed an inhibition of -1.39%.
With COc1ccc(C(N)c2csc(NC(=O)Nc3cccc(C(F)(F)F)c3)n2)cc1 (stereo not drawn) the inhibition was 13.7% (active).
CCn1c(SCC(=O)N/N=C/c2ccccc2OCC(=O)O)nnc1-c1ccc(C(C)(C)C)cc1 was tested, and the inhibition was -1.28%.
COCCCNC(=O)/C(C#N)=C/c1c(N2CCCCCC2)nc2ccccn2c1=O was tested, and the inhibition was -451%.
CC(C)(C)OC(=O)NCCc1ccccc1/C=C/S(=O)(=O)NCc1ccc(F)cc1 gave an inhibition of 1.57%.
COc1cccc(CNc2ncc(-c3ccccc3)n2C)c1 gave an inhibition of 5.33%.
Work on O=C(CSc1nnc(SCc2ccc(Cl)cc2)s1)N/N=C/c1ccccc1Cl yielded an inhibition of 0.99%.
In the case of COc1ccc(-c2cc(-c3nnc(SCc4ccc([N+](=O)[O-])cc4)n3N)[nH]n2)cc1, the inhibition is reported as -2.61%.
With CCOc1ccc(-c2n[nH]c(=S)n2/N=C/c2cc3c(cc2[N+](=O)[O-])OCO3)cc1 the inhibition was -4.26%.
Work on CC(C)(C)c1ccc(CSc2nnc(-c3cccs3)o2)cc1 yielded an inhibition of -1.78%.
With CC(C)Oc1cc(F)ccc1-c1cc(C(=O)Nc2cccc(Cl)c2)[nH]n1 the inhibition was 12.5% (active).
Compound O=C(CSc1nc2[nH]c(=O)[nH]c(=O)c2s1)Nc1cccc(F)c1 has an inhibition of -3.92%.
O=C1CC(c2ccc3c(c2)OCO3)N=C2N(CC3CC3)C/C(=C/c3ccccc3)N12 (stereo not drawn) was tested, and the inhibition was -2.87%.
Compound C#CCCN([C@H](C(=O)OC)C(C)C)S(=O)(=O)c1ccc(F)cc1Br has an inhibition of 2.67%.
With O=C(CSCc1ccc(Br)cc1)Nc1ccc(S(=O)(=O)N2CCCCCC2)cc1 the inhibition was 12.9% (active).
